Results on eleven molecules are retold here after PubChem BioAssay (NCATS).

Each structure is given as a SMILES string. Several values for one entry are separate records, joined by “and”; a condition that tells them apart may be missing. Identical values can stand only once. Results filed as inconclusive are left out. Activity calls are given as the source filed them. Unless noted, calls come from the whole dose curve; as a rule, active = well fitted curve in the direction sought with a large enough effect; inconclusive = small, poorly fitted or top-dose-only effect, or another doubt; inactive = no such curve, though single readings can be large; an effect the other way counts as inactive or inconclusive. Non-standard residues stand in square brackets, D forms with d. Residues, ends and D or L forms follow the SMILES beside them. Orn = NCCC[C@H](N)C(=O)O

In assay [1] the target is Estrogen receptor (Homo sapiens) (UniProt P03372). Kind of assay: qHTS assay for small molecule agonists of estrogen receptor alpha signaling (AID 588514; calls by dose curve;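 note: 0% = vehicle only and 100% = reference agonist; nearly all actives have a fitted effect of over 70% in size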). In a few lines: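 ER-alpha-UAS-bla GripTite HEK 293 cells in medium with 2% charcoal/dextran-treated FBS were treated with compound titrations at 37 C for 18 hrs; beta-lactamase reporter read by CCF4 fluorescence after 2 hrs at RT.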
In general terms: qHTS replaces the single test concentration by a dilution series.

Assay [2] deals with Androgen receptor (Homo sapiens) (UniProt P10275). Kind of assay: qHTS assay for small molecule agonists of androgen receptor signaling (AID 588515; active = well fitted curve in the direction sought with a large enough effect in the signal ratio, with a control signal flat; the % refers to the signal ratio; note: % is set by controls: 0 for no effect and ±100 for the full control effect). To be noted: AR-UAS-bla HEK293, beta-lactamase ratio, agonist 16 h; stronger effect = higher value. In short, it runs like this: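 EC50 and efficacy came from Hill fits of titrations (up to 92 uM) normalized to 30 nM R1881 as 100% and DMSO as 0%. Compound exposure was 16 h at 37 C on AR-UAS-bla HEK293 cells, with a 405/460/530 nm CCF4 fluorescence read.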

The target is the same in assay [3]. In words: qHTS assay for small molecule antagonists of androgen receptor signaling (AID 588516; active = well fitted curve in the direction sought with a large enough effect in the signal ratio, with a control signal flat, not every such curve was filed as active; the % refers to the signal ratio; note: % is set by controls: 0 for no effect and ±100 for the full control effect). In short, it runs like this: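 Cells were plated and incubated 5 h, compounds added in titration, then R1881 (10 nM final) as agonist. After 16 h at 37 C, CCF4 substrate was loaded for 2 h at room temperature and fluorescence measured.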
Assay [4] is described as follows: qHTS assay for small molecule antagonists of peroxisome proliferator-activated receptor delta signaling (AID 588535; active = well fitted inhibition curve with a large enough effect in the signal ratio, with a control signal flat, not every such curve was filed as active; the % refers to the signal ratio;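 for max response: cells co-treated with a PPAR-delta agonist as stimulator during compound exposure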). To be noted: HEK293T PPARd-UAS-bla, beta-lactamase FRET ratio, 18 h; 460 nm channel. In short, it runs like this: (§1)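 GeneBLAzer PPAR-delta-UAS-bla HEK293T cells in medium with 2% charcoal/dextran FBS were preincubated 5 hrs at 37 C, then given compounds, incubated 18 hrs at 37 C, and read by CCF4 beta-lactamase fluorescence; IC50 from Hill fits.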

In assay [5] the target is Peroxisome proliferator-activated receptor delta (Homo sapiens) (UniProt Q03181). The description is as above. In a few lines:
as §1

The target in assay [6] is Peroxisome proliferator-activated receptor gamma (Homo sapiens) (UniProt P37231). In words: qHTS assay for small molecule antagonists of peroxisome proliferator-activated receptor gamma signaling (AID 588537; active = well fitted inhibition curve with a large enough effect in the signal ratio, with a control signal flat, not every such curve was filed as active; the % refers to the signal ratio;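 note: reporter cells co-stimulated with 50 nM rosiglitazone agonist during compound treatment; % of control where 0% means no effect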). In short, it runs like this: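 PPAR-gamma-UAS-bla HEK293 cells (3000/well, 1% charcoal/dextran-stripped FBS) were preincubated 6-6.5 h at 37 C, given titrated compounds, then stimulated with 50 nM rosiglitazone for 16 h. Beta-lactamase activity was read with CCF4 dye; IC50 came from Hill fits.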
Sequence of Peroxisome proliferator-activated receptor gamma (Homo sapiens) (P37231 whole entry, looked up): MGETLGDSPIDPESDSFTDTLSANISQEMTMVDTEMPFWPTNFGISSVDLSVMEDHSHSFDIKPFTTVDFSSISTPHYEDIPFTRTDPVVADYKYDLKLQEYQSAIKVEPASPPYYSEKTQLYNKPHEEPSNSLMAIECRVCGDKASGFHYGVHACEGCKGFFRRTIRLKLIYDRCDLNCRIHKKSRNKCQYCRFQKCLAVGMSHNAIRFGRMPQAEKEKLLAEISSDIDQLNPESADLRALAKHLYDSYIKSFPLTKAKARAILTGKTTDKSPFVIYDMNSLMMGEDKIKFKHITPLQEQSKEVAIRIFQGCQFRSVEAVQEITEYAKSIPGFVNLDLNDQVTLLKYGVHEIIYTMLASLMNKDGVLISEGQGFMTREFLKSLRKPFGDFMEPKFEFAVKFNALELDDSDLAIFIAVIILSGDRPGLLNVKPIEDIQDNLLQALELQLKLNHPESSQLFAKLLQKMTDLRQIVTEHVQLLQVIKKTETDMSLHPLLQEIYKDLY

The target in assay [7] is Vitamin D3 receptor (Homo sapiens) (UniProt P11473). In words: qHTS assay for small molecule antagonists of vitamin D receptor signaling (AID 588541; calls by dose curve;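 note: receptor activated by calcitriol during compound treatment; series mostly up to about 77 µM; % is set by controls: 0 for no effect and ±100 for the full control effect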). In a few lines: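 VDR-UAS-bla HEK293T cells (2000/well, 2% charcoal-stripped FBS) were treated with titrated compounds plus 1-alpha,25-dihydroxyvitamin D3 (50 nM or 3 nM final) for 16 h at 37 C. CCF4 beta-lactamase fluorescence was read; Hill fits gave IC50.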
Sequence of Vitamin D3 receptor (Homo sapiens) (P11473 whole entry, looked up): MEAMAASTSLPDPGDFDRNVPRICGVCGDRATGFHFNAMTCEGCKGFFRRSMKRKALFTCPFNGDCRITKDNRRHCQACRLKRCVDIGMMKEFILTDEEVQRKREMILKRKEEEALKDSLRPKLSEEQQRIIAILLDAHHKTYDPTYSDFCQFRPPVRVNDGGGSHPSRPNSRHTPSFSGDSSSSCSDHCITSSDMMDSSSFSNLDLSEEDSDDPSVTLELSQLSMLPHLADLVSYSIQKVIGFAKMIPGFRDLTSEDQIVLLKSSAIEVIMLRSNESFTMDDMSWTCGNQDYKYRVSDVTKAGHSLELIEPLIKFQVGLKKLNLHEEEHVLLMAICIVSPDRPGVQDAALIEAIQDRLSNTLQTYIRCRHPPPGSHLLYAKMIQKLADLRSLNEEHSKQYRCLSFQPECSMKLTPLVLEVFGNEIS

For assay [8] the target is unchanged. In words: qHTS assay for small molecule agonists of vitamin D receptor signaling (AID 588543; calls by dose curve;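 note: 0% = DMSO basal and 100% = reference agonist control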). In a few lines: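 Reporter cells (HEK293T, VDR-UAS-bla) were seeded in medium with 2% charcoal-stripped serum and incubated 5 h, then compounds in concentration series were added for 16 h at 37 °C. Stimulation was scaled between DMSO basal and 50 nM 1α,25-dihydroxyvitamin D3.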

Assay [9] can be described thus: qHTS assay for small molecule agonists of retinoid X receptor alpha signaling (AID 588544; calls by dose curve;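 for activation: 0% = DMSO basal wells and 100% = reference agonist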). Particulars: HEK293T RXRa-UAS-bla, beta-lactamase reporter, 18 h; 530 nm emission.
For assay [10], the target named is Retinoic acid receptor RXR-alpha (Homo sapiens) (UniProt P19793). The description is as above.
Sequence of Retinoic acid receptor RXR-alpha (Homo sapiens) (P19793 whole entry, looked up): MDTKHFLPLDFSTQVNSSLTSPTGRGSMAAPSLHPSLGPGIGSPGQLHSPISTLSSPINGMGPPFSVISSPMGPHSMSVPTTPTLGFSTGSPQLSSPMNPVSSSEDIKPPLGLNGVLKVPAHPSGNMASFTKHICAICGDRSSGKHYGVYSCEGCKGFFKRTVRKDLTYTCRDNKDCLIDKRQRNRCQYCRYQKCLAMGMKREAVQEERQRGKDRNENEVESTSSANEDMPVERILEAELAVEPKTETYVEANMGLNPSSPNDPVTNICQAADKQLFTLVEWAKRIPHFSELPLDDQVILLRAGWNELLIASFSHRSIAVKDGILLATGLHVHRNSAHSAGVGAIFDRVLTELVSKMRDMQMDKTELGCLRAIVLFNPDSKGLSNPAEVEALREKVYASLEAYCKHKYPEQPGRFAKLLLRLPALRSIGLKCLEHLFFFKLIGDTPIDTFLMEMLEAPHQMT
The target in assay [11] is Thyroid hormone receptor beta (Homo sapiens) (UniProt P10828). In words: qHTS assay for small molecule agonists of thyroid hormone receptor beta signaling (AID 588545; calls by dose curve;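 note: 0% = DMSO only and 100% = 10 nM T3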). In a few lines: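 TR-UAS-bla GripTite HEK 293 cells (2500/well, medium with 2% charcoal/dextran FBS) were treated in agonist mode for 18 h at 37 C, titrated. Beta-lactamase was read by CCF4 ratio after 2 h; normalized to 10 nM T3 (100%) and DMSO, Hill-fitted for EC50 and efficacy.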
Sequence of Thyroid hormone receptor beta (Homo sapiens) (P10828 whole entry, looked up): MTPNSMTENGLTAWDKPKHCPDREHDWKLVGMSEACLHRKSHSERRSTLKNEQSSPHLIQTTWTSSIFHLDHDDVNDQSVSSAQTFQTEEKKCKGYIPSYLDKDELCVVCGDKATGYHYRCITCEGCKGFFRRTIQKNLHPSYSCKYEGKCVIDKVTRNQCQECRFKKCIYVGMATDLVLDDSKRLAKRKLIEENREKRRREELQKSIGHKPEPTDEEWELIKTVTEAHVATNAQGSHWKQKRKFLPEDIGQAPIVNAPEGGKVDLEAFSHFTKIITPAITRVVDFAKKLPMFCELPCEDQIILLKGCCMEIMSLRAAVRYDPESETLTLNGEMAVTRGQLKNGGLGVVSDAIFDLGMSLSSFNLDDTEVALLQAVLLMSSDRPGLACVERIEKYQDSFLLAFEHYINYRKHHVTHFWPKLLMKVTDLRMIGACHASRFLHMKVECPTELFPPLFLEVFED

Assay [12] in a line: qHTS assay for small molecule antagonists of retinoid X receptor alpha signaling (AID 588546).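 Note: cells stimulated with 9-cis-retinoic acid as agonist; % is set by controls: 0 for no effect and ±100 for the full control effect.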 Particulars: HEK293T RXRa-UAS-bla, beta-lactamase ratio, antagonist mode; measured here: W530 green channel, cytotoxicity proxy. In short, it runs like this:
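Beta-lactamase reporter inhibition, read as CCF4 fluorescence ratio (ex 405, em 460/530 nm) after 2 h at RT. HEK293T UAS-bla cells, 2500/well, were stimulated with 9-cis-RA at 500 or 100 nM final alongside test compound for 18 h at 37 C.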

The target of assay [13] is Thyroid hormone receptor beta (Homo sapiens) (UniProt P10828). In words: qHTS assay for small molecule antagonists of thyroid hormone receptor beta signaling (AID 588547; active = well fitted inhibition curve with a large enough effect in the signal ratio, with a control signal flat, not every such curve was filed as active; the % refers to the signal ratio). Particulars: TR-UAS-bla HEK293, beta-lactamase ratio, antagonist mode, 18 h. In short, it runs like this: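 TR-UAS-bla GripTite HEK293 cells in 2% charcoal/dextran FBS medium were preincubated 4 h at 37 C, given compound (0.59 nM to 92 uM) plus 0.4 nM T3 (final) for 18 h, then CCF4 for 2 h at RT; Hill fit gave IC50.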

Assay [14] concerns the target Voltage-gated inwardly rectifying potassium channel KCNH2 (Homo sapiens) (UniProt Q12809). In words: qHTS Assay for Small Molecule Inhibitors of the Human hERG Channel Activity (AID 588834).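 Note: lower thallium flux fluorescence means stronger hERG block; nearly all actives have a fitted effect of over 50% in size.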 Note: potency is the fitted concentration of half-maximal effect. In short, it runs like this: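 hERG-BacMam U2OS, 2000 cells/well; 0.7X FluxOR loading 1 hr RT dark; cpd ~10 min 37 °C; stim buffer; FDSS fluorescence 2 min @ 1 s; AC50 Hill fit.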

Assay [15] concerns the target Luciferin 4-monooxygenase (Photinus pyralis) (UniProt P08659). In words: Biochemical firefly luciferase enzyme assay for NPC (AID 624030).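 Note: purified P. pyralis luciferase at 10 nM with luciferin and ATP substrate; series mostly up to about 59 µM; 0% = DMSO and -100% = full luciferase inhibition by PTC124 control; nearly all actives have a fitted effect of over 70% in size.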 In short, it runs like this:
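Counter-screen for direct inhibition of the luciferase enzyme by approved-drug library compounds, run at 10 nM enzyme in 50 mM Tris acetate (final). Luminescence was read within 5 min of enzyme-buffer addition and normalized to PTC124 versus DMSO (0%).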

Assay [16] can be described thus: S16 Schwann cell viability assay (CellTiter-Glo assay) (AID 624031).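 Note: series mostly up to about 58 µM; plate controls were DMSO-treated cells for no effect and cell-free wells for full effect; nearly all actives have a fitted effect of over 70% in size.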 In short, it runs like this:
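Native S16 rat Schwann cells in DMEM/10% FBS without phenol red were incubated overnight, then exposed to compounds for 24 h at 37 °C/5% CO2. Viability was read as ATP luminescence (CellTiter-Glo), normalized to no-cell wells and DMSO (0%).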
In general terms: ATP-based viability assays read luminescence as a measure of living cells.

Assay [17] is described as follows: S16 Schwann cell PMP22 intronic element firefly luciferase assay (AID 624032). Note: nearly all actives have a fitted effect of over 30% in size. Note: potency is the fitted concentration of half-maximal effect. In short, it runs like this:
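Rat S16 Schwann cells stably carrying a PMP22 intronic element-driven Fluc reporter were seeded overnight, then exposed to compounds for 24 h at 37 °C. Luminescence was normalized to PTC124 (positive control) and DMSO (0% activity).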

The target of assay [18] is Glucocorticoid receptor (Homo sapiens) (UniProt P04150). Kind of assay: qHTS assay for small molecule agonists of glucocorticoid receptor signaling (AID 588532; active = well fitted curve in the direction sought with a large enough effect in the signal ratio, with a control signal flat; the % refers to the signal ratio;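 note: 100% = dexamethasone at 0.1 µM and 0% = DMSO only wells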). To be noted: HeLa MMTV-bla, beta-lactamase ratio, agonist, 18 h; stronger effect = higher value; percent of dexamethasone control, DMSO zero. In short, it runs like this:
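Stimulation of a glucocorticoid response element-driven beta-lactamase gene was measured in HeLa cells. Responses were scaled between DMSO basal and 0.1 uM dexamethasone, then fitted for half-maximal stimulation.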

Assay [19] shares this target. Kind of assay: qHTS assay for small molecule antagonists of glucocorticoid receptor signaling (AID 588533; active = well fitted inhibition curve with a large enough effect in the signal ratio, with a control signal flat, not every such curve was filed as active; the % refers to the signal ratio). In short, it runs like this: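 Antagonist-mode qHTS: compound titrations added to GRE-bla HeLa cells, then dexamethasone 2 nM final; 18 h, 37 C. CCF4 FRET fluorescence normalized to dexamethasone and DMSO; IC50 from Hill fit.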
Assay [20] has as its target Bile acid receptor (Homo sapiens) (UniProt Q96RI1). In words: qHTS assay for small molecule antagonists of farnesoid X receptor signaling (AID 588526; calls by dose curve; note: potency is the fitted concentration of half-maximal effect). In short, it runs like this:
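Concentration-response titrations were fitted to the Hill equation for half-maximal inhibition and maximal response, with data normalised to 50 uM chenodeoxycholic acid and DMSO control wells. Cells: FXR-UAS-bla HEK293T, dialyzed FBS.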

Sequence of Peroxisome proliferator-activated receptor delta (Homo sapiens) (Q03181 whole entry, looked up): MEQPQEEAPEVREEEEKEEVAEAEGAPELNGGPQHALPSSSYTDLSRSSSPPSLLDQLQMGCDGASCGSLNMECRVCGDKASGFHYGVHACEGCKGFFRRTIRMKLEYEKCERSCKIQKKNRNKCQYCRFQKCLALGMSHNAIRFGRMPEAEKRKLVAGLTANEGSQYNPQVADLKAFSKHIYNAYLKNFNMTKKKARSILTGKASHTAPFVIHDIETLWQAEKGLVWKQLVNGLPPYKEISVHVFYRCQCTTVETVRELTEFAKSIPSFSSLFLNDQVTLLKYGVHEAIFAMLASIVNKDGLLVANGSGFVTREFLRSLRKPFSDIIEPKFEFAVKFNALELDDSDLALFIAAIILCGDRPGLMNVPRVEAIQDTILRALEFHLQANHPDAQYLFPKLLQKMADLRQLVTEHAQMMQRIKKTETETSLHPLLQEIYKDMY
Sequence of Glucocorticoid receptor (Homo sapiens) (P04150 whole entry, looked up): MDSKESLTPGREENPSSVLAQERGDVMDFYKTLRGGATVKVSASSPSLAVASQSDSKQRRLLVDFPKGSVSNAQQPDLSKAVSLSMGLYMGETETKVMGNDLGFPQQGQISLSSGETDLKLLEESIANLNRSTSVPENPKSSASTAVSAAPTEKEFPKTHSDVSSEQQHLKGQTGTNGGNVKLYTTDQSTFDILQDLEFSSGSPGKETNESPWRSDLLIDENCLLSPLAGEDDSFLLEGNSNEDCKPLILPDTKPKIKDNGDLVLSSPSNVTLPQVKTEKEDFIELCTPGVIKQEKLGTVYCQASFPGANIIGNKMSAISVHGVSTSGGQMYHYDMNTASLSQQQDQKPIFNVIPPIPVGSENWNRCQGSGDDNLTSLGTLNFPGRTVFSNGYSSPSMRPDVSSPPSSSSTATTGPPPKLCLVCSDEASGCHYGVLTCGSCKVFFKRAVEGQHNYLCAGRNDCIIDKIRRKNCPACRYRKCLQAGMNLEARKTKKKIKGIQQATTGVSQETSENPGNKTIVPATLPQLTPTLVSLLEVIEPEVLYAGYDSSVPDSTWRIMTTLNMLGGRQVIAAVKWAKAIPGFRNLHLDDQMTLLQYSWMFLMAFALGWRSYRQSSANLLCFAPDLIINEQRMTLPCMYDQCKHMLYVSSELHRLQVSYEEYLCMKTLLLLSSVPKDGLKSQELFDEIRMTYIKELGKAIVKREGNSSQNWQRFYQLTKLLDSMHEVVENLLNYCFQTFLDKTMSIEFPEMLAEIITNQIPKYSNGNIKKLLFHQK
Sequence of Voltage-gated inwardly rectifying potassium channel KCNH2 (Homo sapiens) (Q12809 whole entry, looked up): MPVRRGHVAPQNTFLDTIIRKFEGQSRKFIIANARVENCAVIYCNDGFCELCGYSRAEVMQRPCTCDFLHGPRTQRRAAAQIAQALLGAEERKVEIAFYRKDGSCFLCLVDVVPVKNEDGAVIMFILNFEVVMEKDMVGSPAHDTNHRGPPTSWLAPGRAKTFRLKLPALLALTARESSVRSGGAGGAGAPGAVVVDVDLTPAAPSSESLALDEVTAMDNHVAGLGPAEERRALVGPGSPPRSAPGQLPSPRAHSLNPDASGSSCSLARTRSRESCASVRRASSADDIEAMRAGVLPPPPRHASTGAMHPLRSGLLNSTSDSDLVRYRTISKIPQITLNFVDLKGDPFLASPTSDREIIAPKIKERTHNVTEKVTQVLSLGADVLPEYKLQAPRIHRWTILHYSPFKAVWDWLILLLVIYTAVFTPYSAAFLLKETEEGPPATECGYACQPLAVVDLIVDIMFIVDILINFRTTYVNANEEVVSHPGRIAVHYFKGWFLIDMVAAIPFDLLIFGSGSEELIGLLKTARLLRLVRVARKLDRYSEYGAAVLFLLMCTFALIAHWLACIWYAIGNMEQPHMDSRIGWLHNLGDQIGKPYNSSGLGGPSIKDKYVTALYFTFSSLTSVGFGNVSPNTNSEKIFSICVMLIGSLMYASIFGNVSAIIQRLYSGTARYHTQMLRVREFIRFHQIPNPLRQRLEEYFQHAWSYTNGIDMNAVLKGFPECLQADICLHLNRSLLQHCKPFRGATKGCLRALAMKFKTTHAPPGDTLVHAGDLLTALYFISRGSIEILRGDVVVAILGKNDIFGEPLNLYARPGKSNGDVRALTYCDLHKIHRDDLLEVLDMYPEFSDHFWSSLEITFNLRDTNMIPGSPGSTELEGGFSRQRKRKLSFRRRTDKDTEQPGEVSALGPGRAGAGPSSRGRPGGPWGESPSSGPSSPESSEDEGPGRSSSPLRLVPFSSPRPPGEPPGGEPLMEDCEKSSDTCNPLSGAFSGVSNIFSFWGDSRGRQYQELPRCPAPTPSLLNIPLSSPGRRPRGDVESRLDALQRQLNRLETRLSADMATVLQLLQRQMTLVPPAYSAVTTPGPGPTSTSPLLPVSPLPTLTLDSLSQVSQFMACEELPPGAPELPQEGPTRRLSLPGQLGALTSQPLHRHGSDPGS
Sequence of Luciferin 4-monooxygenase (Photinus pyralis) (P08659 whole entry, looked up): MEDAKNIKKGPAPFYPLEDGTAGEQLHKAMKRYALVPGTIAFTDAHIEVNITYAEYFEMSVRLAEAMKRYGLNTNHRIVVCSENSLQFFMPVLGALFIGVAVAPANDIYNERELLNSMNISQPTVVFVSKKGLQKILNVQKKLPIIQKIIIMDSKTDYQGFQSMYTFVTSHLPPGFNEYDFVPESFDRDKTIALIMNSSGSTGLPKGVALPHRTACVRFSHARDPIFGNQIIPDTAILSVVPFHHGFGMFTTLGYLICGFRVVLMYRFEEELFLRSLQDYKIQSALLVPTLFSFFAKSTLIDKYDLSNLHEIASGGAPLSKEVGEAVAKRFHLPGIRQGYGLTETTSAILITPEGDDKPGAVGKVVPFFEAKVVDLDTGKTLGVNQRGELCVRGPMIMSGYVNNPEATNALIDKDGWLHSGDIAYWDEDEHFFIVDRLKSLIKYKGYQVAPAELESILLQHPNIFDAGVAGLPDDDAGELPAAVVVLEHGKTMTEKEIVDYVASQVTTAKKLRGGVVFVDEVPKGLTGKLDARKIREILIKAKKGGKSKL

For the molecule `CC(C)=O`, the Potency entry in [1], in assay [14], in assay [15], in [16] and in assay [17] was “inactive” throughout. In addition, the activation in assay [2] was 7.27% (inactive). Besides, the molecule was called inactive in assay [3], in assay [5], in [6], in assay [7], in assay [8] and in assay [10]. In assay [11], the result was inactive. The max response in [4] was -10.3%; in [9], 9.06%; in [12], 9.42%. Also, the activity change % (negative = inhibition) in assay [13] was -5.42% (inactive).

For `O=S(=O)(O)O`, the molecule was called inactive in [6], in [10] and in [11]. The max response in assay [9] is -13.7% and 0.0864%; in assay [12] it was -14.3% and 12.6%. Besides, in [13], the activity change % (negative = inhibition) is 16% (inactive) and -10.1% (inactive). Besides, the Potency entry in assay [14], in [15], in [16] and in assay [17] was “inactive” throughout.

Regarding `CCCCC(CC)COC(=O)CC(C(=O)OCC(CC)CCCC)S(=O)(=O)O` (stereo not drawn), in assay [18], the activation was -0.211% (inactive). The molecule was classed as inactive in [19], in assay [5], in [8] and in assay [11]. The max response in assay [4] is 46.2%. The activity change % (negative = inhibition) in assay [13] was -5.51% (inactive). Further, the Potency result in [16] and in assay [17] was “inactive” in each case.

Regarding `C=C1CC[C@@H]2[C@](C)(CO)[C@H](O)CC[C@@]2(C)[C@@H]1C/C=C1/C(=O)OC[C@H]1O`, the Potency entry in [14] is “inactive”.

For the molecule `Nc1ccn([C@H]2CS[C@@H](CO)O2)c(=O)n1`, the activation in assay [18] was -2.07% (inactive). In addition, the outcome in assay [19], in assay [5], in assay [7], in assay [8], in assay [10] and in assay [11] was inactive. Further, the max response in assay [4] is -4.56%; in assay [9] it was 1%; in assay [12], -4.12%. For the same molecule, the activity change % (negative = inhibition) in assay [13] is 10.8% (inactive). The Potency entry in assay [14] was “inactive”.

As to `CC1=C2[C@@H]([C@H](C)CC[C@H]2/C=C(\C)C(=O)O)[C@H](O)C1`, the Potency result in assay [1], in assay [20] and in assay [14] was “inactive” each time. In addition, the results for the max response in assay [9] and in [12] were 29.1% and 6.79%, respectively. In addition, the outcome in assay [10] and in [11] was inactive.

Regarding `CC[C@@H](C(=O)[C@@H](C)[C@@H](O)[C@H](C)CCc1ccc(C)c(O)c1C(=O)O)[C@H]1O[C@](CC)([C@H]2CC[C@](O)(CC)[C@H](C)O2)C[C@@H]1C`, the Potency result in [14] is “inactive”.

Turning to `CC(C)C[C@@H]1NC(=O)[C@H](CCCN)NC(=O)[C@H](C(C)C)NC(=O)[C@@H]2CCCN2C(=O)[C@@H](Cc2ccccc2)NC(=O)[C@H](CC(C)C)NC(=O)[C@H](CCCN)NC(=O)[C@H](C(C)C)NC(=O)[C@@H]2CCCN2C(=O)[C@@H](Cc2ccccc2)NC1=O` (cyclo(V[Orn]L[dF]PV[Orn]L[dF]P)), the Potency result in [14] was “inactive”.

For the molecule `CC(C)(C)NC(=O)[C@@H]1C[C@@H]2CCCC[C@@H]2CN1C[C@@H](O)[C@H](Cc1ccccc1)NC(=O)[C@H](CC(N)=O)NC(=O)c1ccc2ccccc2n1`, the Potency in assay [20] was 44.7 µM (active); in [14] it was 35.5 µM (active); in [17], 12.8 µM (active). For the same molecule, the molecule was classed as inactive in assay [7] and in assay [11]. Also, in assay [12], the max response is 9.91%. Further, the Potency result in assay [15] and in assay [16] was “inactive” each time.

For `C[C@]12C=CC(=O)N[C@@H]1CC[C@@H]1[C@@H]2CC[C@]2(C)[C@@H](C(=O)Nc3cc(C(F)(F)F)ccc3C(F)(F)F)CC[C@@H]12`, the Potency in assay [14] is 2.51 µM (active).

In the case of `CC(C)C(=O)OCC(=O)[C@@]12O[C@H](C3CCCCC3)O[C@@H]1C[C@H]1[C@@H]3CCC4=CC(=O)C=C[C@]4(C)[C@H]3[C@@H](O)C[C@@]12C`, the Potency in assay [14] is 3.98 µM (active).
